Structures can show the parent of a compound that is named as a salt.

For this experiment, the system named is PBMC-derived induced microglia-like cells (piMGLC). Nature of the experiment: synaptosome phagocytic index relative to DMSO control (fraction of DMSO); higher = more phagocytosis. Particulars: concentration: 10 uM (2 uM for compounds listed in Table S2); pretreatment time: 24 h; assay time: 3 h. The method, then: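 PBMC-derived induced microglia-like cells (piMGLCs) in 96-well plates were pretreated for 24 h with CNS-penetrant library compounds (MedChemExpress HY-L028), mostly at 10 uM; Table S2 lists 9 compounds at 2 uM. pHrodo-Red-labelled human iPSC-neuron synaptosomes (3 ug/well) were then added for 3 h, and cells were fixed and imaged by confocal microscopy. Phagocytic index (synaptosome area / cell count, CellProfiler) is a mean over 3 replicate wells on different plates, normalized to the DMSO control. Compounds leaving <10% of DMSO cell count were marked toxic and given no value.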
Consider `COC(=O)/C=C/c1ccc(O)c(OC)c1` [Ferulic_acid_methyl_ester], for which the synaptosome phagocytic index amounted to 0.783. In the case of `CNC(=O)c1cc(Oc2ccc3nc(N[C@@H]4CCCC[C@H]4O)sc3c2)ccn1`, the synaptosome phagocytic index turned out to be 1.21. Regarding `CC(C)c1c(C(=O)Nc2ccccc2)c(-c2ccccc2)c(-c2ccc(F)cc2)n1CC[C@@H](O)C[C@@H](O)CC(=O)O` [Atorvastatin_(hemicalcium_salt)], the synaptosome phagocytic index worked out at 0.823.

As for `O=C(CCCCCCC(=O)Nc1ccccc1)NO` [Vorinostat], the synaptosome phagocytic index worked out at 0.0904. For the compound `CC(C(=O)O)c1cccc(C(=O)c2ccccc2)c1` (stereo not given) [Ketoprofen], the synaptosome phagocytic index was found to be 0.731. On to `Cc1ncc([N+](=O)[O-])n1CCO` [Metronidazole], for which the synaptosome phagocytic index was 0.51.

`Cc1nc2n(c(=O)c1CCN1CCC(c3noc4cc(F)ccc34)CC1)CCCC2` [Risperidone]: the synaptosome phagocytic index is 0.887. For the compound `OCCOCCN1CCN(C(c2ccccc2)c2ccc(Cl)cc2)CC1` (stereo not given) [Hydroxyzine_(dihydrochloride)], the synaptosome phagocytic index turned out to be 0.957. Consider `CC(=O)Nc1cccc(-n2c(=O)n(C3CC3)c(=O)c3c(Nc4ccc(I)cc4F)n(C)c(=O)c(C)c32)c1` [Trametinib], for which the synaptosome phagocytic index is 0.637.

For the compound `CCN(CC)C(=O)[C@@]1(c2ccccc2)C[C@H]1CN` [Milnacipran_((1S-cis)_hydrochloride)], the synaptosome phagocytic index was 0.67. For `COc1cc2c(N3CCN(C(=O)Nc4ccc(OC(C)C)cc4)CC3)ncnc2cc1OCCCN1CCCCC1` [Tandutinib], the synaptosome phagocytic index came out at 0.936.

`CC(=O)N1CCc2c(c(N3CCCc4cc(-c5cnn(C)c5)c(C(F)F)cc43)nn2C2CCOCC2)C1`: the synaptosome phagocytic index turned out to be 0.59. With `CC(C)NCC(O)COc1cccc2ccccc12` (stereo not given) [Propranolol_(hydrochloride)], the synaptosome phagocytic index is 1.1. The result for `CN(Cc1cnc2nc(N)nc(N)c2n1)c1ccc(C(=O)N[C@@H](CCC(=O)O)C(=O)O)cc1` [Methotrexate] reads 1.02; that for `CN(C)CCCN1c2ccccc2CCc2ccc(Cl)cc21` [Clomipramine_(hydrochloride)], 0.39; that for `Nc1nc(NC2CC2)c2ncn([C@H]3C=C[C@@H](CO)C3)c2n1` [Abacavir_(sulfate)], 1.1. Take `CN(C)C(=N)NC(=N)N` [Metformin]: the synaptosome phagocytic index turned out to be 1.28.

On to `OC(CCN1CCCCC1)(c1ccccc1)C1CCCCC1` (stereo not given) [Trihexyphenidyl_(hydrochloride)], for which the synaptosome phagocytic index turned out to be 1.24.

As to `Cn1cc(-c2c[nH]c3ncnc(N4CCOCC4)c23)cc1C#N`, the synaptosome phagocytic index worked out at 1.32. In the case of `O=C(O)c1cc(/N=N/c2ccc(S(=O)(=O)Nc3ccccn3)cc2)ccc1O` [Sulfasalazine], the synaptosome phagocytic index came to 0.883. For `O=C(c1ccc(F)cc1)N1CCC[C@H](c2nc(-c3ccc(F)cc3)no2)C1`, the synaptosome phagocytic index is 0.938. `C[C@@H](NC(=O)c1ccc(F)cc1)c1ccc2c(c1)CCN2C(=O)C1CCOCC1`: the synaptosome phagocytic index came out at 0.908. For `COc1cc(C(=O)Nc2cc(OC(F)(F)F)ccc2-n2cncn2)ccc1OCC1CC1`, the synaptosome phagocytic index is 0.921. For `O=c1ncn2nc(Sc3ccc(F)cc3F)ccc2c1-c1c(Cl)cccc1Cl` [Neflamapimod], the synaptosome phagocytic index was 0.984. The result for `CC1COc2c(N3CCN(C)CC3)c(F)cc3c(=O)c(C(=O)O)cn1c23` (stereo not given) [Ofloxacin] reads 1.05; that for `Fc1c(Br)cccc1Nc1ncnc2cc3c(cc12)OCCO3`, 0.118; that for `N=C(N)NC(=O)Cc1c(Cl)cccc1Cl` [Guanfacine_(hydrochloride)], 1.13.

With `CN(C)C(=O)c1cc2cnc(Nc3ccc(N4CCNCC4)cn3)nc2n1C1CCCC1` [Ribociclib], the synaptosome phagocytic index was 0.78. The result for `CC(=O)NCCCS(=O)(=O)O` [Acamprosate_(calcium)] reads 0.864; that for `Nc1ccccc1NC(=O)c1ccc(CNC(=O)OCc2cccnc2)cc1` [Entinostat], 0.753. Take `N[C@H]1CONC1=O` [L-Cycloserine]: the synaptosome phagocytic index was 0.883. Regarding `Cc1cccc(C)c1OCC(=O)N[C@@H](Cc1ccccc1)[C@@H](O)C[C@H](Cc1ccccc1)NC(=O)[C@H](C(C)C)N1CCCNC1=O` [Lopinavir], the synaptosome phagocytic index worked out at 0.253. `CN1CCN(C2=Nc3cc(Cl)ccc3Nc3ccccc32)CC1` [Clozapine]: the synaptosome phagocytic index amounted to 0.697.

`COc1cc2/c(=N/c3ccc(Br)cc3F)nc[nH]c2cc1OCC1CCN(C)CC1` [Vandetanib]: the synaptosome phagocytic index came out at 0.248. Turning to `CCc1c2c(nc3ccc(OC(=O)N4CCC(N5CCCCC5)CC4)cc13)-c1cc3c(c(=O)n1C2)COC(=O)[C@]3(O)CC` [Irinotecan_(hydrochloride_trihydrate)], the synaptosome phagocytic index came out at 0.682. For `COc1ccc(Cl)cc1C(=O)NCCc1ccc(S(=O)(=O)NC(=O)NC2CCCCC2)cc1` [Glibenclamide], the synaptosome phagocytic index turned out to be 0.608. `C[N+]1([O-])CCN(C2=Nc3cc(Cl)ccc3Nc3ccccc32)CC1` [Clozapine_N-oxide_(dihydrochloride)]: the synaptosome phagocytic index came to 0.606. Take `OC1(CN2CCC(COc3noc4cccc(O[C@@H]5CCOC5)c34)CC2)CCOCC1`: the synaptosome phagocytic index was determined as 0.793. For `Nc1nc(=O)n([C@@H]2CS[C@H](CO)O2)cc1F` [Emtricitabine], the synaptosome phagocytic index was 0.777. Turning to `CN1CC[C@H](c2c(O)cc(O)c3c(=O)cc(-c4ccccc4Cl)oc23)[C@H](O)C1` [Flavopiridol], the synaptosome phagocytic index was found to be 0.936.
